# Test results as given in ChEMBL document CHEMBL2218924, “A broad activity screen in support of a chemogenomic map for kinase signalling research and drug discovery” (Biochem J, 2013).
# Experiments:
# [1] = molecular target: T1, Ephrin type-B receptor 1 (Homo sapiens) (UniProt P54762); conditions: at 10 µM
# T1 sequence (whole entry): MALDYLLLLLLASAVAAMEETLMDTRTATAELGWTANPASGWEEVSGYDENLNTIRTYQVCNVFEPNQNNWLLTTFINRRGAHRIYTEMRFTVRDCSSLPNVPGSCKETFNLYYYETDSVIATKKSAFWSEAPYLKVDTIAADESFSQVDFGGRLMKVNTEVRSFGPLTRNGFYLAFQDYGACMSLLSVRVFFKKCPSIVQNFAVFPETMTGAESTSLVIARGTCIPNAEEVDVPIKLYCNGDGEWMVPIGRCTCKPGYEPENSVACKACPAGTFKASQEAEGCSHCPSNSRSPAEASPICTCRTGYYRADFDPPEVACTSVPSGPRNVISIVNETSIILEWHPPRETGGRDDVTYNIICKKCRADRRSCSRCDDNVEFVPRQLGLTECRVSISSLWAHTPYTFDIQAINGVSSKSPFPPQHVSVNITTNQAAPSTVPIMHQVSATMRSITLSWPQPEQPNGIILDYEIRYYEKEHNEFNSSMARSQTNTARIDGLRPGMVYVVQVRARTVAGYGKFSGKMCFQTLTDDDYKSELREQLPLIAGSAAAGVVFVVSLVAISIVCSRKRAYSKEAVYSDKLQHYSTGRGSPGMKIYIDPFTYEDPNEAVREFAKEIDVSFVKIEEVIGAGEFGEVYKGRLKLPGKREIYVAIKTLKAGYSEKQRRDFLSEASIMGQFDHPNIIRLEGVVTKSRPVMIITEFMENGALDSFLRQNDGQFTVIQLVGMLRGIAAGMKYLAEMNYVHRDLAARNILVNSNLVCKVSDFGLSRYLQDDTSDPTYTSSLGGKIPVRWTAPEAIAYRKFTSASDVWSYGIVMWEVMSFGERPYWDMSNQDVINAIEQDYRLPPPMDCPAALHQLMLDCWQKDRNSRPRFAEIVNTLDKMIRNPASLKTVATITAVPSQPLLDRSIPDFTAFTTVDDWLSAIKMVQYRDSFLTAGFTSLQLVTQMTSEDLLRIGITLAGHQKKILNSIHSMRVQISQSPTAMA
# [2] = molecular target: T2, Ephrin type-B receptor 2 (Homo sapiens) (UniProt P29323); conditions: at 1 µM
# T2 sequence (whole entry): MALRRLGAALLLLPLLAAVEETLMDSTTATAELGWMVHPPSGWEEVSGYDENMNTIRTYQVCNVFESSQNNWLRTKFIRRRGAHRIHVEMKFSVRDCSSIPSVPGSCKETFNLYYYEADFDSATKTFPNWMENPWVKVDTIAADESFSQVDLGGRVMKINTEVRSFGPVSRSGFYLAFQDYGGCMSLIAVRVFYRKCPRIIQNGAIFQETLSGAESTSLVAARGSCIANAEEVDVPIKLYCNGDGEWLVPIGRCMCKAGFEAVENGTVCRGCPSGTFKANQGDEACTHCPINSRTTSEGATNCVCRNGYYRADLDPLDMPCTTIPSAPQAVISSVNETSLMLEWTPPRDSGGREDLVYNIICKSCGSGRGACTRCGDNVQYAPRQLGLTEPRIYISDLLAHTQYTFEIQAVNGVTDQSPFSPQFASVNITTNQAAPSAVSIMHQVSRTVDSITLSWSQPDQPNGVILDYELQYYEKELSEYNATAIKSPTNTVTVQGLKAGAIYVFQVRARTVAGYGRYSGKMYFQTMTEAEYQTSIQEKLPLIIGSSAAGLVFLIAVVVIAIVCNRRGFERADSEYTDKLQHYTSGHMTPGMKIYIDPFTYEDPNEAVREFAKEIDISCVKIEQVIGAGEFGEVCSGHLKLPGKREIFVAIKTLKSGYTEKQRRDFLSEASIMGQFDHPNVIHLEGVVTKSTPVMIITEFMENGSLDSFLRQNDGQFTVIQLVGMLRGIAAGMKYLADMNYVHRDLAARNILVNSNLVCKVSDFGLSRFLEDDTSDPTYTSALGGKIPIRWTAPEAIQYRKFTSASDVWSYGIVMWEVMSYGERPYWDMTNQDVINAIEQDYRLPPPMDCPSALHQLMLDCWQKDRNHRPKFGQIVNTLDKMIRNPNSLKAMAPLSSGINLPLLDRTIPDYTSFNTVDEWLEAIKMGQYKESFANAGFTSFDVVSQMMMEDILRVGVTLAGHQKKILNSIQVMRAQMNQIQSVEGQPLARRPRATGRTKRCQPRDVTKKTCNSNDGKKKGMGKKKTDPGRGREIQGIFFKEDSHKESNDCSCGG
# [3] = molecular target: T2, Ephrin type-B receptor 2 (Homo sapiens); conditions: at 10 µM
# [4] = molecular target: T3, Ephrin type-B receptor 3 (Homo sapiens) (UniProt P54753); conditions: at 1 µM
# T3 sequence (whole entry): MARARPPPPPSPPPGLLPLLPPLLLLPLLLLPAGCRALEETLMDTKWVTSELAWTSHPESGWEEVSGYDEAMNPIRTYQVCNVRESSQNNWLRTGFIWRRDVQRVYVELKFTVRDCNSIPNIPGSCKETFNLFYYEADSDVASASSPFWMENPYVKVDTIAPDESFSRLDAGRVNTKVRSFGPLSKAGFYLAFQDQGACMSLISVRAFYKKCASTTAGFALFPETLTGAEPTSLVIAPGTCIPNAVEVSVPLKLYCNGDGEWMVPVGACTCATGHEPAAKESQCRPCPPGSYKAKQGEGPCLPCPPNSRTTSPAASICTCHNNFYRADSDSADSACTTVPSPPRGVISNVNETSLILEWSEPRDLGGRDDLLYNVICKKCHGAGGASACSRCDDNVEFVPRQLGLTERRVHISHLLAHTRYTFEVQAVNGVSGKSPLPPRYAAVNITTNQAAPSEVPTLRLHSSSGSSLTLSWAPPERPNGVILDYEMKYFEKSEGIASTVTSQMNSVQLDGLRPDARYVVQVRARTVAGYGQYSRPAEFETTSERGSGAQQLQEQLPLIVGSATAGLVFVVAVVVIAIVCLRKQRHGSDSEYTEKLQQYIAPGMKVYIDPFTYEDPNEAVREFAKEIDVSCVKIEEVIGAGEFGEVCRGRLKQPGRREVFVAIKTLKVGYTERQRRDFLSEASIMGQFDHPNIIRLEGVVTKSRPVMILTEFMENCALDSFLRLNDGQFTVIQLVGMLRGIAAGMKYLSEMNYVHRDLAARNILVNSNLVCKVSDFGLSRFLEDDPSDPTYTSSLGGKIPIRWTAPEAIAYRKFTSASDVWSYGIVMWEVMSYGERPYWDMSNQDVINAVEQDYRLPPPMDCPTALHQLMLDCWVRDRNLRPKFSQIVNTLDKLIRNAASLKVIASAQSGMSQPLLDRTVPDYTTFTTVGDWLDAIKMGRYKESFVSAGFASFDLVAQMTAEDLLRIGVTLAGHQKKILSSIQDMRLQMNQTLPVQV
# [5] = molecular target: T3, Ephrin type-B receptor 3 (Homo sapiens); conditions: at 10 µM
# [6] = molecular target: T4, Ephrin type-B receptor 4 (Homo sapiens) (UniProt P54760); conditions: at 1 µM
# T4 sequence (whole entry): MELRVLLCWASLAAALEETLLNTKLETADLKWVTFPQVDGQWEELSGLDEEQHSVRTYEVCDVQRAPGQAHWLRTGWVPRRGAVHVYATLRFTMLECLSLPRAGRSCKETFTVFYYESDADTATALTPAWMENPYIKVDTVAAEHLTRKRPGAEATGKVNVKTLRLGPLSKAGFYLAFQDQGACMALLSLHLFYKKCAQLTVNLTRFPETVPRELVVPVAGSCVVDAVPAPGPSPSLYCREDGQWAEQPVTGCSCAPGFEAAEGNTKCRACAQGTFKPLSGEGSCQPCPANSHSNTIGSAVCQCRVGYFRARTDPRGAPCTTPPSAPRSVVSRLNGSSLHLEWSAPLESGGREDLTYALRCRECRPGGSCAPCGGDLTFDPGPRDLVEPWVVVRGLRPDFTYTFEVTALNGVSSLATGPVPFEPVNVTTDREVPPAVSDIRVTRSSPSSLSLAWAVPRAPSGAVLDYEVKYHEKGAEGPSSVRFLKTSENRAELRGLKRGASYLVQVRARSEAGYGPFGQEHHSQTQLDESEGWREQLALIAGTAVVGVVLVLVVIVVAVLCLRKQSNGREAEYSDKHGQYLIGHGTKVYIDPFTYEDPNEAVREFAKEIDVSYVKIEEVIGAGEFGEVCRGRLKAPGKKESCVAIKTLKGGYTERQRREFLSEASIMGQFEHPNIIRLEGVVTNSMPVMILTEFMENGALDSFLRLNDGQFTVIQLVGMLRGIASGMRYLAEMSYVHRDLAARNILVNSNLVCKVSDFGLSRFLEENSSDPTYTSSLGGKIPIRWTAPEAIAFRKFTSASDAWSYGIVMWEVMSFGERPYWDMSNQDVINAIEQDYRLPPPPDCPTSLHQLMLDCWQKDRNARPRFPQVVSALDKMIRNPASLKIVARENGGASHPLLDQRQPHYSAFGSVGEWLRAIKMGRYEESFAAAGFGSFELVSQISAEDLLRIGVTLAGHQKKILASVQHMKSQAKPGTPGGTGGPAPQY
# [7] = molecular target: T4, Ephrin type-B receptor 4 (Homo sapiens); conditions: at 10 µM
# [8] = molecular target: Receptor tyrosine-protein kinase erbB-4 (Homo sapiens) (UniProt Q15303); conditions: at 1 µM
# Receptor tyrosine-protein kinase erbB-4 (Homo sapiens), sequence (Q15303 whole entry): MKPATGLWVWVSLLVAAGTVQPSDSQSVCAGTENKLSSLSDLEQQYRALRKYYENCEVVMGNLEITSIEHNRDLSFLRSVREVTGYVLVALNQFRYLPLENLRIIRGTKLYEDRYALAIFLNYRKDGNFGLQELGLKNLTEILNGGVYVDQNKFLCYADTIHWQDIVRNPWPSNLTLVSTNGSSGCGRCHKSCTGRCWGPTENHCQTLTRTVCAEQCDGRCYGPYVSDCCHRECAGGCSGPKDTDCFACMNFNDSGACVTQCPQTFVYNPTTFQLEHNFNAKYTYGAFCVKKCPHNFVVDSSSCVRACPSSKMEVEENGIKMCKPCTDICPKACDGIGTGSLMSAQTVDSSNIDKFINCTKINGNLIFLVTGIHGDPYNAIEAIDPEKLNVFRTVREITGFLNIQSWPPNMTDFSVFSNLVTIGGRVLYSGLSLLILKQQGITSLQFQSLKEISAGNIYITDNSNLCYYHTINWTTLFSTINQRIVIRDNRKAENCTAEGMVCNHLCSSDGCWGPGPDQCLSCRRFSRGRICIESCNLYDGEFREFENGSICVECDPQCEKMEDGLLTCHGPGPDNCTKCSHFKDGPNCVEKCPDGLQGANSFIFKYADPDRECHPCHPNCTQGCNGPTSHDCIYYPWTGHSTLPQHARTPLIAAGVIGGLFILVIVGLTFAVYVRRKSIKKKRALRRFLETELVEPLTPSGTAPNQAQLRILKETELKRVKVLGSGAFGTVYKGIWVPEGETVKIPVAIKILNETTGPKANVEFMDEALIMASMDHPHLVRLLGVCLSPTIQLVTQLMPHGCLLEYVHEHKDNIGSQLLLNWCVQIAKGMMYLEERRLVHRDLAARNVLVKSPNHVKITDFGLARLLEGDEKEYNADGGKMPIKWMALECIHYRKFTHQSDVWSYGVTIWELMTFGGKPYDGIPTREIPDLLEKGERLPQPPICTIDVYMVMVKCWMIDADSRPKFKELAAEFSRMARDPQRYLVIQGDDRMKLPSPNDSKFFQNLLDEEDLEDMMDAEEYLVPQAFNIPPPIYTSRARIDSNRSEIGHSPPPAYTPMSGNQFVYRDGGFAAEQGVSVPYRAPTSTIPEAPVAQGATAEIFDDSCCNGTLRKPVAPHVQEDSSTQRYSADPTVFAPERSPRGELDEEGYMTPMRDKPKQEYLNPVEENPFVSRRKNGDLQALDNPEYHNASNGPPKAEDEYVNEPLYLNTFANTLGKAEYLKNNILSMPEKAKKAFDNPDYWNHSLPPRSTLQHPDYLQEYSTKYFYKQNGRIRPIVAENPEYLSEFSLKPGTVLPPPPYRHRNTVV
# [9] = molecular target: Receptor tyrosine-protein kinase erbB-4 (Homo sapiens) (UniProt Q15303); conditions: at 10 µM
# [10] = molecular target: Focal adhesion kinase 1 (Homo sapiens) (UniProt Q05397); conditions: at 1 µM
# Focal adhesion kinase 1 (Homo sapiens), sequence (Q05397 2-1052 limits assumed): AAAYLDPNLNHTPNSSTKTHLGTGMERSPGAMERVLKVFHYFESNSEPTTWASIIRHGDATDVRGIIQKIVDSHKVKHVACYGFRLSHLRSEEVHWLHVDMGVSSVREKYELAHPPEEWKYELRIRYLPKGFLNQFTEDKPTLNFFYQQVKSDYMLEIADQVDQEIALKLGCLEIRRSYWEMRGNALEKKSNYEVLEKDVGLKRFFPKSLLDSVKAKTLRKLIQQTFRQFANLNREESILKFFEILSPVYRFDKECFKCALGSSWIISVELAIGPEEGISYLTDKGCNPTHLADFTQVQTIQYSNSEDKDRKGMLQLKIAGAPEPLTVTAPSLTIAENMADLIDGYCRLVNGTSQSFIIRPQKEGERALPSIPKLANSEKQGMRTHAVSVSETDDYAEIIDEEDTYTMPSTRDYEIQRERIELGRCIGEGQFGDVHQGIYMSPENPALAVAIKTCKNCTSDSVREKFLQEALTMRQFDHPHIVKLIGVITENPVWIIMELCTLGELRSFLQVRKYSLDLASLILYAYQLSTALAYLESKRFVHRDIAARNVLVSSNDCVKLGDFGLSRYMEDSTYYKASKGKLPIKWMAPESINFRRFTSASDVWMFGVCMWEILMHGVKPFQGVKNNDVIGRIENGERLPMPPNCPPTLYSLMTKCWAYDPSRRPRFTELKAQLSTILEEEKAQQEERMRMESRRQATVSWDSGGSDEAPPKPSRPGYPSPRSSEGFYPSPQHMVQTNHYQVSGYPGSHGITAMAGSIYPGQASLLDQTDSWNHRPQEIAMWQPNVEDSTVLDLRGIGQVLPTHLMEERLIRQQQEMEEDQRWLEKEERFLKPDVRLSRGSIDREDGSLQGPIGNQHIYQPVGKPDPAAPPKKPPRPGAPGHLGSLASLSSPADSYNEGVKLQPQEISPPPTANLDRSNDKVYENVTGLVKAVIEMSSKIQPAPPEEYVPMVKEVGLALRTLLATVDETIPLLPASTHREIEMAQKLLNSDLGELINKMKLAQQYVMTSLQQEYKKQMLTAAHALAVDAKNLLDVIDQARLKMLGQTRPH
smiles,measurement,setting,value
CC[n+]1c(/C=C/N(C)c2ccccc2)n(-c2ccccc2)c2ccc(-c3nc4ccccc4s3)cc21,residual activity,[1],56%
same,residual activity,[2],136%
same,residual activity,[3],129%
same,residual activity,[4],131% (inactive)
same,residual activity,[5],160%
same,residual activity,[6],114%
same,residual activity,[7],159%
same,residual activity,[8],79%
same,residual activity,[9],99%
same,residual activity,[10],144%
